Reference: PubChem BioAssay (Tox21)
Results filed as inconclusive are left out. A call without a number means that no potency is given here. Calls of active or inactive are those of the source. Unless noted, the call rests on the fitted dose curve; in most records, active means well fitted curve in the direction sought with a large enough effect in the repeat runs; inconclusive means weak or mixed curves; inactive means no such curve, though single readings can be large; an effect the other way counts as inactive or inconclusive.

Tests used:
[1] = qHTS assay to identify aromatase inhibitors - cell viability counter screen (AID 743084);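 further: cells stimulated with testosterone during compound exposure; nearly all actives have a fitted effect of over 55% in size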; further: potency means the concentration at half of the fitted maximal effect
[2] = qHTS assay to identify small molecule that activate the aryl hydrocarbon receptor (AhR) signaling pathway - cell viability counter screen (AID 743086); further: nearly all actives have a fitted effect of over 45% in size; further: potency means the concentration at half of the fitted maximal effect
Method in brief: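 HepG2-AhR-luc (HG2L7.5c1) cells, 4000/well, treated 24 h at 37 C with compound; viability measured as CellTiter-Fluor fluorescence after 30 min in the same wells as the luciferase read.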

[3] = molecular target: Peroxisome proliferator-activated receptor gamma (Homo sapiens) (UniProt P37231); test: qHTS assay to identify small molecule agonists of the peroxisome proliferator-activated receptor gamma (PPARg) signaling pathway (AID 743094; active means well fitted activation curve with a large enough effect in the signal ratio in the repeat runs, not every such curve was filed as active; the % refers to the signal ratio)
Method in brief: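 Cells from the PPARg UAS-bla HEK293H line are plated and incubated 5 h at 37C. Compounds in DMSO are pinned in and left 17 h at 37C. LiveBLAzer B/G substrate is then added for 1 h at room temperature before fluorescence is measured.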

[4] = molecular target: Peroxisome proliferator-activated receptor gamma (Homo sapiens) (UniProt P37231); test: qHTS assay to identify small molecule antagonists of the peroxisome proliferator-activated receptor gamma (PPARg) signaling pathway (AID 743191; calls by dose curve; further: series mostly up to about 63 µM; nearly all actives have a fitted effect of over 30% in size)
Method in brief: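 GeneBLAzer PPARg UAS-bla HEK293H cells, 5 h post-plating, exposed to compounds 17 h at 37C. LiveBLAzer B/G FRET substrate added for 1 h at room temperature; beta-lactamase reporter read by fluorescence intensity.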

[5] = qHTS assay for small molecule agonists of the antioxidant response element (ARE) signaling pathway - cell viability counter screen (AID 743203; calls by dose curve; further: nearly all actives have a fitted effect of over 55% in size; further: potency means the concentration at half of the fitted maximal effect)
Method in brief: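 Cytotoxicity was tested in parallel with the ARE reporter screen. ARE-bla HepG2 cells were exposed to compounds for 16 hrs, and viability was taken from CellTiter-Glo luminescence.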

[6] = qHTS assay for small molecule activators of the heat shock response signaling pathway - cell viability counter screen (AID 743209); further: nearly all actives have a fitted effect of over 50% in size
Method in brief: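 Cytotoxicity counter screen run in parallel with the HSE beta-lactamase reporter, using the same wells. HeLa HSE-bla cells received compound for 5 h at 37 C; ATP-based CellTiter-Glo luminescence was measured after 30 min at room temperature.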

[7] = qHTS assay for small molecule activators of the heat shock response signaling pathway (AID 743210; active means well fitted activation curve with a large enough effect in the signal ratio in the repeat runs, with a control signal flat, not every such curve was filed as active; the % refers to the signal ratio;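 further: HeLa cells with beta-lactamase reporter driven by heat shock elements; series mostly up to about 63 µM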)
Method in brief: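 Following overnight attachment, HSE-bla HeLa cells received test compounds for 5 h at 37 C; beta-lactamase activity was then detected via FRET substrate fluorescence.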

[8] = qHTS assay to identify small molecule agonists of the peroxisome proliferator-activated receptor delta (PPARd) signaling pathway - cell viability counter screen (AID 743211); further: nearly all actives have a fitted effect of over 55% in size
Method in brief: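 Viability of GeneBLAzer PPARd UAS-bla HEK293H cells was assessed after 17 h compound incubation at 37C, using CellTiter-Glo reagent added after the reporter read and luminescence recorded 30 min later.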

[9] = molecular target: Peroxisome proliferator-activated receptor delta (Homo sapiens) (UniProt Q03181); test: qHTS assay to identify small molecule agonists of the peroxisome proliferator-activated receptor delta (PPARd) signaling pathway (AID 743212; calls by dose curve)
Method in brief: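 Tox21 library screened in GeneBLAzer PPARd UAS-bla HEK293H cells. After compound treatment at 37 C, a FRET-based beta-lactamase substrate was applied for 2 h and fluorescence recorded.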

[10] = qHTS assay to identify small molecule antagonists of the peroxisome proliferator-activated receptor delta (PPARd) signaling pathway - cell viability counter screen (AID 743213); further: nearly all actives have a fitted effect of over 50% in size
Method in brief: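 PPARd-bla HEK293H cells were treated with compounds plus agonist L165041 (300 nM final) for 17 h at 37 C. Viability was then read in the same wells by CellTiter-Glo luminescence after 30 min at room temperature.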

[11] = molecular target: Peroxisome proliferator-activated receptor delta (Homo sapiens) (UniProt Q03181); test: qHTS assay to identify small molecule antagonists of the peroxisome proliferator-activated receptor delta (PPARd) signaling pathway (AID 743215; active means well fitted inhibition curve with a large enough effect in the signal ratio in the repeat runs, not every such curve was filed as active; the % refers to the signal ratio;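 further: cells stimulated with agonist L165041 at 300 nM final during compound exposure; series mostly up to about 62 µM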)
Method in brief: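 Cells: HEK293H with a UAS-driven beta-lactamase reporter responsive to PPARd. Compounds were co-added with L165041 (300 nM, final) and incubated 17 h at 37 C before a 2 h room-temperature FRET substrate step and fluorescence reading.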

[12] = qHTS assay to identify small molecule antagonists of the farnesoid-X-receptor (FXR) signaling pathway - cell viability counter screen (AID 743221; active means well fitted cell-killing curve with a large enough effect in the repeat runs, not every such curve was filed as active; further: nearly all actives have a fitted effect of over 50% in size)
Method in brief: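 Quantitative HTS of the Tox21 10K library run in parallel with the beta-lactamase reporter read. HEK 293T cells carrying a UAS-driven bla reporter got compound and 50 uM CDCA (final) for 16 h; ATP-based luminescence followed.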

[13] = molecular target: Vitamin D3 receptor (Homo sapiens) (UniProt P11473); test: qHTS assay to identify small molecule agonists of the vitamin D receptor (VDR) signaling pathway (AID 743222; calls by dose curve)
Method in brief: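 Cells carrying a VDR-driven beta-lactamase reporter are seeded at 2,000 per well and rested 4 h. Compounds in DMSO are added for 16 h at 37C, and FRET substrate fluorescence is measured after 2 h at room temperature.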

[14] = molecular target: Vitamin D3 receptor (Homo sapiens) (UniProt P11473); test: qHTS assay to identify small molecule antagonists of the vitamin D receptor (VDR) signaling pathway (AID 743223; active means well fitted inhibition curve with a large enough effect in the signal ratio in the repeat runs, not every such curve was filed as active; the % refers to the signal ratio)
Method in brief: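 Fluorescence from LiveBLAzer B/G FRET substrate, read after 2 h at room temperature, reflects beta-lactamase reporter activity in VDR-bla cells treated 16 h at 37C with compounds and agonist 1alpha,25-dihydroxyvitamin D3 (3 nM final).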

[15] = qHTS assay for small molecule agonists of the antioxidant response element (ARE) signaling pathway (AID 743202; active means well fitted activation curve with a large enough effect in the signal ratio in the repeat runs, not every such curve was filed as active; the % refers to the signal ratio; further: potency means the concentration at half of the fitted maximal effect)
Method in brief: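 HepG2 ARE-bla cells; 16 h treatment at 37 C; FRET-based beta-lactamase fluorescence read after 2 h substrate incubation at room temperature.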

[16] = molecular target: Bile acid receptor (Homo sapiens) (UniProt Q96RI1); test: qHTS assay to identify small molecule antagonists of the farnesoid-X-receptor (FXR) signaling pathway (AID 743217; active means well fitted inhibition curve with a large enough effect in the signal ratio in the repeat runs, not every such curve was filed as active; the % refers to the signal ratio)
Method in brief: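 Cells carrying a UAS-driven beta-lactamase reporter (GeneBLAzer FXR-UAS-bla HEK 293T) were plated and rested 5 h at 37 °C. Compounds in DMSO were added alongside chenodeoxycholic acid agonist at 50 uM final and left 16 h at 37 °C before FRET substrate readout.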

[17] = qHTS assay to identify small molecule agonists of the farnesoid-X-receptor (FXR) signaling pathway - cell viability counter screen (AID 743218); further: nearly all actives have a fitted effect of over 45% in size
Method in brief: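 Cells were seeded, left 5 h at 37 C and 5% CO2, then dosed with compound in DMSO for 16 h. After the beta-lactamase FRET read, CellTiter-Glo was added and luminescence measured 30 min later.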

[18] = molecular target: Bile acid receptor (Homo sapiens) (UniProt Q96RI1); test: qHTS assay to identify small molecule agonists of the farnesoid-X-receptor (FXR) signaling pathway (AID 743220; active means well fitted activation curve with a large enough effect in the signal ratio in the repeat runs, not every such curve was filed as active; the % refers to the signal ratio)
Method in brief: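 FXR-UAS-bla HEK 293T cells carrying a UAS-driven beta-lactamase reporter were plated for 5 h at 37C/5% CO2, then exposed to DMSO-dissolved Tox21 10K compounds for 16 h at 37C. A LiveBLAzer B/G FRET substrate was loaded for 2 h at room temperature before fluorescence reading.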

[19] = qHTS assay to identify small molecule antagonists of the peroxisome proliferator-activated receptor gamma (PPARg) signaling pathway - cell viability counter screen (AID 743194); further: nearly all actives have a fitted effect of over 55% in size
Method in brief: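 Cytotoxicity counter screen in PPARg-bla HEK293H cells, same wells as reporter assay. Compounds plus 50 nM rosiglitazone (final) for 17 h at 37 C, then viability read by CellTiter-Glo luminescence.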

Peroxisome proliferator-activated receptor gamma (Homo sapiens), sequence (P37231 whole entry, looked up): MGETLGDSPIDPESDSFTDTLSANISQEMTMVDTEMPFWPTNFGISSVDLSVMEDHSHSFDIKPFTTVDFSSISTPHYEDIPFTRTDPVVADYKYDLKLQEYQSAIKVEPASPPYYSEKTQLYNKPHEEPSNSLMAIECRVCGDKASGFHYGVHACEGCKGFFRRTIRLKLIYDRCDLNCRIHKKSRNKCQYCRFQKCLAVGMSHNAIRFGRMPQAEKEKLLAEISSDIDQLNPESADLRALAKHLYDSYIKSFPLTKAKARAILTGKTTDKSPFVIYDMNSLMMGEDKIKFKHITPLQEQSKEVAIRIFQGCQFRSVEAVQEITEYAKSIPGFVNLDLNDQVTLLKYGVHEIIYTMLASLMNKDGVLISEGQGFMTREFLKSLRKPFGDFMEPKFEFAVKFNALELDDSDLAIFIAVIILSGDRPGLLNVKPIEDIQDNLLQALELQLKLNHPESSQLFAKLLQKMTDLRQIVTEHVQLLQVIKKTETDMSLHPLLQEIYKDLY
Vitamin D3 receptor (Homo sapiens), sequence (P11473 whole entry, looked up): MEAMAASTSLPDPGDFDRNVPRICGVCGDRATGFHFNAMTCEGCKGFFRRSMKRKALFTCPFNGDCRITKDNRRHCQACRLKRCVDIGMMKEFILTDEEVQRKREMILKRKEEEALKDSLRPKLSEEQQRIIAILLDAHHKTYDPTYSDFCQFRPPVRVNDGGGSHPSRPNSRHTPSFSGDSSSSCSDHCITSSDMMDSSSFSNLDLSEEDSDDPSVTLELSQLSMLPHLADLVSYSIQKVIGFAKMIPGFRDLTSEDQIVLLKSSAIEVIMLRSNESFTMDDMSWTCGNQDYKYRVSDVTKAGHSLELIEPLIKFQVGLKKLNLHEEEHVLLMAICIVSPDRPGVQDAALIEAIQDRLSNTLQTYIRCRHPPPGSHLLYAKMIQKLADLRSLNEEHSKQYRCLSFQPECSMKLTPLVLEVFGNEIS
Peroxisome proliferator-activated receptor delta (Homo sapiens), sequence (Q03181 whole entry, looked up): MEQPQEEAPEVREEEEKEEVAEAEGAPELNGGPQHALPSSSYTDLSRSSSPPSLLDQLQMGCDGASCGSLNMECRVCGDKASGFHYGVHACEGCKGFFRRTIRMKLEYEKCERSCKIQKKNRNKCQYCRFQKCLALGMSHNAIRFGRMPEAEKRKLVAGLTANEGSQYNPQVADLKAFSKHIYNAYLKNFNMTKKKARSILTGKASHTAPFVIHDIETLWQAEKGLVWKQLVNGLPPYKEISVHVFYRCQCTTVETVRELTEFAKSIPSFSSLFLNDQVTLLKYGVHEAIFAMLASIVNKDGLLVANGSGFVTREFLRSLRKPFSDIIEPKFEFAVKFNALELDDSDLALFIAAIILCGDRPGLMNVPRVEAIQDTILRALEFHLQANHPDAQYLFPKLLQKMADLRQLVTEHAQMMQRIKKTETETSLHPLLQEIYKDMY
Bile acid receptor (Homo sapiens), sequence (Q96RI1 whole entry, looked up): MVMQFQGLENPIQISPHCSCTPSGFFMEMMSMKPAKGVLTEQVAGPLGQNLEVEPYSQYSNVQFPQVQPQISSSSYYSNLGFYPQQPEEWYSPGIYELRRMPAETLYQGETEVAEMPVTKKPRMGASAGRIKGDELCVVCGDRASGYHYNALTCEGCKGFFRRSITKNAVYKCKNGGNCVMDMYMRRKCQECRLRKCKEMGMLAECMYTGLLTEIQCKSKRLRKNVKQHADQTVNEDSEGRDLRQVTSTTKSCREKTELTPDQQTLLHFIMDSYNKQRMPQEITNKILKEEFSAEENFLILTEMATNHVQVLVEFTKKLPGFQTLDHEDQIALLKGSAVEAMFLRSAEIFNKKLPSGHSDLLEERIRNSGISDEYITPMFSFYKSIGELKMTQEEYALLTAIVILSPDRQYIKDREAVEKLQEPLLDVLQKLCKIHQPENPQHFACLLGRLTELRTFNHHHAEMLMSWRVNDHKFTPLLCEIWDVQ

Compound | Potency [1] | Potency [2] | Potency [3] | Potency [4] | Potency [5] | Potency [6] | Potency [7] | Potency [8] | Potency [9] | Potency [10] | Potency [11] | Potency [12] | Potency [13] | Potency [14] | Potency [15] | Potency [16] | Potency [17] | Potency [18] | Potency [19]
Nc1nnc(-c2ccc([N+](=O)[O-])o2)o1 | 61.1 µM (active) | 54.5 µM (active) | inactive | inactive | 48.6 µM (active) | inactive | inactive | inactive | inactive | inactive | inactive | inactive | inactive | inactive |  |  |  |  | 
c1ccc2sc(SN(C3CCCCC3)C3CCCCC3)nc2c1 | inactive | inactive | inactive |  | inactive |  | inactive | inactive | inactive | inactive | inactive | inactive | inactive | inactive | 30.3 µM (active) | inactive | inactive | inactive | 
CCC=CC#N | inactive | inactive |  |  |  | inactive | inactive | inactive | inactive | inactive |  | inactive |  |  | inactive |  |  |  | inactive
COC(=O)C1=C(C)NC(C)=C(C(=O)O[C@@H]2CCCN(Cc3ccccc3)C2)[C@@H]1c1cccc([N+](=O)[O-])c1 | inactive |  |  |  |  | inactive | inactive |  |  | inactive | inactive | inactive | inactive | inactive |  |  |  |  | inactive
c1cc(N(CC2CO2)CC2CO2)ccc1Cc1ccc(N(CC2CO2)CC2CO2)cc1 (centres undefined) | 27.3 µM (active) | 54.5 µM (active) |  |  |  |  |  | inactive |  | inactive |  | inactive |  |  |  |  |  |  | 
